GBA activity: Glucocerebrosidase | Lysosomal acid glucosylceramidase (Homo sapiens), P04062 | Potency, µM | purified enzyme, resorufin glucoside fluorescence (screen aimed at inhibitors), 20 min | 1.1% of 48,000 active | AID 360, 2006; in the data active means potency below about 15 µM; inconclusive means mostly about 16 µM to 33 µM;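 further: the screen sought inhibitors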
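Normal human glucocerebrosidase (0.2 nM final) was assayed with resorufin β-D-glucopyranoside (30 uM final) in 50mM citric acid/KH2PO4, 10mM sodium taurocholate, 0.01% tween-20, pH 5.9. Compounds were titrated; fluorescence (Ex 548, Em 600) read after 20 min at RT.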
FLuc inh: qHTS Assay for Inhibitors of Firefly Luciferase | Luciferin 4-monooxygenase (Photinus pyralis), P08659 | purified firefly luciferase, luminescence, 8 min | Potency, µM (series often up to 57.1 µM), for the others: at the highest dose activity change, negative = inhibition, usual class: inhibitors | 2.2% of 72,000 active; active means well fitted inhibition curve with a large enough effect; inconclusive means small, poorly fitted or top-dose-only effect; further: on the % scale 0 is the no-effect control and ±100 the full control effect; nearly all actives have a fitted effect of over 40% in size
Target sequence (P08659 whole entry, looked up): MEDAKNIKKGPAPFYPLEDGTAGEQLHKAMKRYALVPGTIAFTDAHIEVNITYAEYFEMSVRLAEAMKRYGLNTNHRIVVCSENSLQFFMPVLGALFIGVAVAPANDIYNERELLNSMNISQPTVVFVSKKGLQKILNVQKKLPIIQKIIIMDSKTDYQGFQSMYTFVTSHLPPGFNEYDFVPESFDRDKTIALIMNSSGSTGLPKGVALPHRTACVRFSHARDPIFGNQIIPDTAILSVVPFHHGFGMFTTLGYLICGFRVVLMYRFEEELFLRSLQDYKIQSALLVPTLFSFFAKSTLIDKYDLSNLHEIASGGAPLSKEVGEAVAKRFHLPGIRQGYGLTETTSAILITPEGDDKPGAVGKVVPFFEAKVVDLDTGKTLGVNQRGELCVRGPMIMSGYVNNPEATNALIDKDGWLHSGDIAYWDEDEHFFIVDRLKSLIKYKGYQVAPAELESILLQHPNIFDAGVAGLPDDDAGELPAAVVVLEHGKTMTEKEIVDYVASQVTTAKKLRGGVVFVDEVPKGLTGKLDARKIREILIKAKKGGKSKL
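Here, luciferase activity is measured as luminescence following an 8 min room-temperature reaction at 10 uM ATP, pH 7.2. Every library sample is titrated.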
PK Bst: Pyruvate Kinase; purified pyruvate kinase, luminescence ATP production; ribose 5-phosphate activator present at AC10; Potency, µM; 1.2% of 51,000 active; AID 361, 2006; in the data active means potency below about 11 µM; inconclusive means mostly about 12 µM to 25 µM;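 the screen sought inhibitors and activators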;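 further: scaled between full activation by ribose 5 phosphate and full inhibition by luteolin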
Active calls of the source: *; i = inactive; ? = inconclusive; . = no result given; [ ] = dose if it differs, or a comment. Rows were chosen to be rich in hits. Some 3.4% of all compounds tested hit in one or more screens of this group. Potency means the concentration at half of the fitted maximal effect.

SMILES	GBA activity	FLuc inh	PK Bst
COc1ccc(N=c2oc3cc(O)ccc3cc2C(=O)NCC2CCCO2)cc1 (configuration not stated)	>77	-1%	>57
C[C@@H](c1ccccc1)N1C(=O)[C@H]2[C@@H]3[C@H](O)C=CC(=O)[C@H]3CC[C@H]2C1=O	.	1%[11.4 µM]	.
O=C(O)c1ccc(NS(=O)(=O)c2cc(Cl)ccc2Cl)cc1O	>77	4%	i
O=C(Nc1ncc(Cc2ccccc2)s1)c1cccs1	.	10µM*	?
O=C(COC(=O)COc1ccc(Nc2ccccc2)cc1)NCc1ccco1	.	-6%	>57
O=C(Nc1ccccc1O)c1ccccc1O	.	20µM*	.
Cn1c(=O)c(-c2cc(F)cc(F)c2)nc2cnc(N3CCNCC3)nc21	.	1%[11.4 µM]	.
Oc1ccccc1C(Sc1nc2ccccc2s1)Sc1nc2ccccc2s1	.	-2%[11.4 µM]	.
COc1ccc(N2CCN(C(=O)COc3ccc4ccccc4c3)CC2)cc1	>77	0%	>57
C[C@H](Br)C(=O)Nc1ccc(C(=O)O)c(O)c1	.	1%[11.4 µM]	.
O=C(Nc1cccc(Cl)c1)N1CCN(Cc2ccccc2)CC1	.	16µM*	.
COCCNC(=O)c1csc2c1CCCC2	>77	-1%	>57
CC(=O)Nc1ccc2nc(-c3ccccn3)[nH]c2c1	>77	13µM*	?
O=C(O)c1cc2c(cc1S(=O)(=O)O)[C@H]1[C@@H]([C@H]3[C@H]2[C@@]2(Cl)C(Cl)=C(Cl)[C@]3(Cl)C2(Cl)Cl)[C@]2(Cl)C(Cl)=C(Cl)[C@@]1(Cl)C2(Cl)Cl	.	1%[11.4 µM]	.
NCC[C@H]1CCC[C@H](CCN)N1	.	3%	.
O=C(OCC(=O)c1ccco1)c1ccc2ncsc2c1	>77	-12%	>57
O=C1C=C[C@@H](O)[C@H]2[C@@H]3C(=O)N(c4cccc(Oc5ccccc5)c4)C(=O)[C@@H]3CC[C@H]12	.	1%[11.4 µM]	.
O=C(Nc1cccc(F)c1)N1CC2(CCN(C(=O)c3ccco3)CC2)C1	.	0%[11.4 µM]	.
CC(C)(C)OC(=O)N1CC=C2C(C#N)=C(N)C(C#N)(C#N)C(c3cccs3)C2C1 (configuration not stated)	?	-3%	>57
COc1ccc2[nH]cc(CCNc3ccnc(-c4ccoc4)n3)c2c1	.	-4%[2.29 µM]	.
Cc1nonc1NC(=O)CSc1nnc(-c2ccoc2C)n1C	>77	2%	>57
Cc1cc(=O)n2[nH]c(-c3ccc(F)cc3)nc2n1	>77	13µM*	i
CC1CC=C2C(C#N)=C(N)C(C#N)(C#N)C(c3cccs3)C2C1 (configuration not stated)	11*	-2%	>57
c1ccc(-c2noc(-c3cccc4ccccc34)n2)nc1	>77	7.9µM*	9.6*
O=c1cc(-c2ccccc2)[nH]c2nc3ccccc3n12	>77	2.5µM*	1*
SMILES	GBA activity	FLuc inh	PK Bst
O=C(CSc1nc2ccccc2o1)c1ccc2c(c1)OCCO2	14*	-3%	>57
COC(=O)[C@H]1[C@@H]2C[C@H]3c4[nH]c5ccccc5c4CCN3C[C@@H]2CC[C@@H]1O	.	2%	.
Nc1ccc(N=Nc2ccc(-c3ccc(O)cc3)cc2)c2ccc(S(=O)(=O)O)cc12	.	3.2µM*	.
O=C(Nc1ccc2c(c1)OCO2)c1cccc(S(=O)(=O)N2CCCC2)c1	>77	-23%	>57
COc1ccc(-c2nc3cnc(N4CCOCC4)nc3n(Cc3cccs3)c2=O)cc1	.	0%[11.4 µM]	.
CO[C@@H]1COC(=O)CC=C[C@@H](C)[C@@H]2C=C[C@@H](O)[C@@H](COC(=O)C/C=C\[C@H]1C)O2	.	0%[11.4 µM]	.
CCc1nnc(NC(=O)CSc2nc3c(cc2C#N)CCC3)s1	>77	3.2µM*	.
Oc1ccc([C@@H]2CNCCc3c2cc(O)c(O)c3Cl)cc1	.	4%	.
CC(=O)c1sc2nc(-c3cccs3)cc(C(F)(F)F)c2c1N	14*	5%	>57
Cc1ccc(-c2cn3nc(C)c(C)nc3n2)cc1	>77	2.5µM*	5.5*
C#C[C@H](N)CCC(=O)O	.	0%	.
Cc1cc(C(=O)Nc2ccc3c(c2)OCO3)cs1	>77	16µM*	i
O=C(COC(=O)c1cnccn1)c1ccc2c(c1)CCCC2	>77	20µM*	.
O=C(Nc1cccc(Cl)c1)Nn1cnnc1	.	3%[11.4 µM]	.
Cc1ccc2c(c1)N(CC(=O)NCCN1CCOCC1)C(=O)CO2	.	4%	.
O=C(Nc1cccnc1)c1coc(=O)c2ccccc12	>77	-1%	>57
CCNc1nc(NCC)n2c(SCc3nc4ccccc4c(=O)[nH]3)nnc2n1	>77	0%	7*
CC1=C(C#N)C(c2cn(-c3ccccc3)nc2-c2cccs2)C(C#N)=C(C)N1	i	2%	>57
OC[C@@H]1O[C@@H](N2CCN([C@@H]3O[C@@H](CO)[C@@H](O)[C@H](O)[C@H]3O)CC2)[C@@H](O)[C@H](O)[C@H]1O	.	2%[11.4 µM]	.
NS(=O)(=O)c1ccc(Nc2nc(-c3ccc(O)cc3)cs2)cc1	>77	-3%	?
O=C(Nc1cccc(NC(=O)c2nccc3ccccc23)c1)c1ccco1	>77	13µM*	i
Oc1ccc2ccccc2c1CN(Cc1c(O)ccc2ccccc12)C1CCCCC1	.	-3%[11.4 µM]	.
CCc1ccc(NC(=O)C2CC(=O)N=C(N)S2)cc1 (configuration not stated)	?	0%	>57
COC(=O)c1c(-c2cc(OC)c(OC)c(OC)c2)c2ccc(OCc3ccccn3)cc2c(=O)n1-c1ccc(N)cc1	.	1%	.
CO[C@H]1COC(=O)[C@H](C)NC(=O)C/C=C\[C@@H](C)[C@H](OC)COC(=O)C/C=C\[C@@H]1C	.	1%[11.4 µM]	.
SMILES	GBA activity	FLuc inh	PK Bst
CO[C@@H]1/C=C\O[C@]2(C)Oc3c(C)c(O)c4c(O)c(c(/C=N\N5CCN(C)CC5)c(O)c4c3C2=O)NC(=O)/C(C)=C\C=C/[C@H](C)[C@H](O)[C@H](C)[C@H](O)[C@H](C)[C@H](OC(C)=O)[C@@H]1C	.	-1%[11.4 µM]	.
NCOC(=O)Cc1ccc(Br)cc1	.	2%[11.4 µM]	.
Cc1cccc(NC(=O)c2cnc3sccn3c2=O)c1	.	10µM*	.
O=C(c1cc2ccccc2o1)N1CCN(c2ccccc2Cl)CC1	>77	3%	i
Cn1cc(/C=N/n2cnc3sc4c(c3c2=O)CCCC4)c2ccccc21	12*	1%	>57
C[C@@](N)(Cc1ccc(O)c(O)c1)C(=O)O	.	-4%[25.5 µM]	.
O=S(=O)(Cc1nc2ccccc2s1)c1ccccc1	>77	-13%	>57
COc1ccc(CNc2ncnc3ccc(-c4ccc(N(C)C)cc4)cc23)c(OC)c1	.	1%[2.29 µM]	.
O=S(=O)(c1cccs1)N1CCN(Cc2nc3ccccc3s2)CC1	i	-9%	>57
Cn1nc(-c2ccccc2)c2nc3ccccc3nc21	.	0%	8*
CO[C@@H]1COC(=O)C/C=C\[C@@H](C)COC(=O)[C@H](Cc2ccccc2)NC(=O)C/C=C\[C@H]1C	.	1%[11.4 µM]	.
c1coc(-c2nn3c(-c4ccco4)nnc3s2)c1	>77	1%	i
Cc1cc(C(=O)CSc2nc3ccc(Cl)cc3[nH]2)c(C)n1C	>77	-6%	.
NC(=O)c1ccccc1NC(=O)CS(=O)(=O)Cc1ccccc1	>77	0%	3*
O=C(Nc1ccc2nc(-c3cccs3)[nH]c2c1)c1ccco1	?	10µM*	9.5*
COCCn1c(=O)c(CCc2ccccc2)nc2cnc(N3CCN(C)CC3)nc21	.	-1%[11.4 µM]	.
O=C(O)c1ccc(S(=O)(=O)N=Nc2c(O)[nH]c3ccccc23)cc1	.	4%[11.4 µM]	.
CC[C@@H](c1ccccc1)n1c(=O)n2n(c1=O)[C@H]1[C@H](O)[C@H]3O[C@@H]3/C(=N/OCC(C)C)[C@@H]1CC2	.	1%[11.4 µM]	.
COCc1nnc(NC(=O)c2sc3ccccc3c2Cl)s1	>77	20µM*	i
CCOc1ccc2nc(N3CCC(C(=O)Nc4nnc(CC)s4)CC3)sc2c1	.	-6%	.
C[C@@H](CCc1ccc(O)cc1)NCCc1ccc(O)c(O)c1	.	-3%	.
COC(=O)c1c(-c2cccs2)csc1NC(=O)c1cccnc1	>77	-17%	7.7*
CCc1ccc(C2=Nn3c(nnc3-c3cccs3)SC2)cc1	8.2*	3%	i

Source: PubChem BioAssay (National Center for Advancing Translational Sciences (NCATS))
